Data from PubChem BioAssay AID1159580 (chemical genetic matrix, 2015).
“And” between values parts separate entries of the source, which are not always exact repeats. Identical values can stand only once. About 2,000 (36%) of roughly 5,500 compounds were called active. Another 18% or so got no clear call; they are omitted. No stated cut-off is given here; in the data, active means normalized growth mostly below about 0.91 (no sharp cut-off); inconclusive means no clear call, values can overlap the other calls; inactive means mostly above about 0.92. This is one part of the list.

Experiment: chemical genetic growth profiling, strain panel (AID 1159580);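 further: tested at 20 µM; growth read once vehicle control cultures reached saturation at 30 °C; 1 = growth at the plate median or of vehicle wells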
Conditions: growth OD

Measured: normalized growth

CCn1cc(C(=O)O)c(=O)c2cc3c(cc21)OCO3
inactive: S. cerevisiae deletion strains, locus YJR066W, strain TOR1, stronger effect = lower value 0.991 | S. cerevisiae deletion strains, locus YJR075W, strain HOC1, stronger effect = lower value 1.02 and 0.993 | S. cerevisiae deletion strains, locus YKL009W, strain mrt4, stronger effect = lower value 1.01 | S. cerevisiae deletion strains, locus YKL068W, stronger effect = lower value 0.996 | S. cerevisiae deletion strains, locus YKL085W, strain MDH1 (second series), stronger effect = lower value 0.996 | S. cerevisiae deletion strains, locus YKL085W, strain MDH1, stronger effect = lower value 0.996 | S. cerevisiae deletion strains, locus YKL160W, strain elf1, stronger effect = lower value 0.961 | S. cerevisiae deletion strains, locus YKL190W, strain CNB1, stronger effect = lower value 1.01 | S. cerevisiae deletion strains, locus YKR001C, strain vps1, stronger effect = lower value 1.01 | S. cerevisiae deletion strains, locus YKR026C, strain gcn3, stronger effect = lower value 0.987 | S. cerevisiae deletion strains, locus YKR091W, strain srl3, stronger effect = lower value 0.982 | S. cerevisiae deletion strains, locus YLL001W, strain dnm1, stronger effect = lower value 0.96 | S. cerevisiae deletion strains, locus YLL026W, stronger effect = lower value 0.988 | S. cerevisiae deletion strains, locus YLL041C, strain sdh2, stronger effect = lower value 0.98 | S. cerevisiae deletion strains, locus YLR027C, strain aat2, stronger effect = lower value 0.986 | S. cerevisiae deletion strains, locus YLR039C, strain RIC1, stronger effect = lower value 1.03 | S. cerevisiae deletion strains, locus YLR058C, strain SHM2, stronger effect = lower value 1.01 | S. cerevisiae deletion strains, locus YLR102C, strain apc9, stronger effect = lower value 0.994 | S. cerevisiae deletion strains, locus YLR113W, strain HOG1, stronger effect = lower value 1.07 | S. cerevisiae deletion strains, locus YLR221C, strain rsa3, stronger effect = lower value 0.96 | S. cerevisiae deletion strains, locus YLR258W, strain gsy2, stronger effect = lower value 0.983 | S. cerevisiae deletion strains, locus YLR262C, strain YPT6 (second series), stronger effect = lower value 0.909 | S. cerevisiae deletion strains, locus YLR262C, strain YPT6, stronger effect = lower value 1.04 | S. cerevisiae deletion strains, locus YLR268W, strain sec22, stronger effect = lower value 1 | S. cerevisiae deletion strains, locus YLR320W, strain mms22, stronger effect = lower value 0.956 | S. cerevisiae deletion strains, locus YLR330W, strain CHS5, stronger effect = lower value 1.01 | S. cerevisiae deletion strains, locus YLR342W, strain FKS1 (second series), stronger effect = lower value 0.996 | S. cerevisiae deletion strains, locus YLR342W, strain FKS1, stronger effect = lower value 0.977 | S. cerevisiae deletion strains, locus YLR357W, strain rsc2, stronger effect = lower value 0.944 | S. cerevisiae deletion strains, locus YLR370C, strain arc18, stronger effect = lower value 0.964 | S. cerevisiae deletion strains, locus YLR371W, strain rom2, stronger effect = lower value 0.993 | S. cerevisiae deletion strains, locus YLR384C, strain iki3, stronger effect = lower value 0.959 | S. cerevisiae deletion strains, locus YLR418C, strain cdc73, stronger effect = lower value 1.01 | S. cerevisiae deletion strains, locus YML016C, strain PPZ1, stronger effect = lower value 1.01 | S. cerevisiae deletion strains, locus YML032C, strain rad52, stronger effect = lower value 1 | S. cerevisiae deletion strains, locus YML120C, strain ndi1, stronger effect = lower value 0.97 | S. cerevisiae deletion strains, locus YML124C, strain tub3, stronger effect = lower value 0.997 | S. cerevisiae deletion strains, locus YMR058W, strain fet3, stronger effect = lower value 0.982 | S. cerevisiae deletion strains, locus YMR078C, strain ctf18, stronger effect = lower value 1 | S. cerevisiae deletion strains, locus YMR125W, strain sto1, stronger effect = lower value 0.962 | S. cerevisiae deletion strains, locus YMR129W, stronger effect = lower value 0.989 | S. cerevisiae deletion strains, locus YMR205C, strain PFK2, stronger effect = lower value 0.946 | S. cerevisiae deletion strains, locus YMR223W, strain ubp8, stronger effect = lower value 1 | S. cerevisiae deletion strains, locus YMR231W, strain pep5, stronger effect = lower value 0.978 | S. cerevisiae deletion strains, locus YMR263W, strain SAP30, stronger effect = lower value 0.994 | S. cerevisiae deletion strains, locus YMR307W, strain GAS1, stronger effect = lower value 1.04 | S. cerevisiae deletion strains, locus YNL067W, strain RPL9B, stronger effect = lower value 1.02 | S. cerevisiae deletion strains, locus YNL071W, strain lat1, stronger effect = lower value 0.984 | S. cerevisiae deletion strains, locus YNL128W, strain TEP1, stronger effect = lower value 0.983 | S. cerevisiae deletion strains, locus YNL153C, strain GIM3, stronger effect = lower value 0.997 | S. cerevisiae deletion strains, locus YNL175C, strain NOP13, stronger effect = lower value 0.988 | S. cerevisiae deletion strains, locus YNL183C, strain NPR1, stronger effect = lower value 0.973 | S. cerevisiae deletion strains, locus YNL197C, strain WHI3, stronger effect = lower value 0.984 | S. cerevisiae deletion strains, locus YNL209W, strain ssb2, stronger effect = lower value 0.986 | S. cerevisiae deletion strains, locus YNL224C, strain SQS1, stronger effect = lower value 0.972 | S. cerevisiae deletion strains, locus YNL233W, strain BNI4, stronger effect = lower value 1.02 | S. cerevisiae deletion strains, locus YNL248C, strain rpa49, stronger effect = lower value 0.964 | S. cerevisiae deletion strains, locus YNL250W, strain rad50, stronger effect = lower value 1.01 | S. cerevisiae deletion strains, locus YNL271C, strain bni1, stronger effect = lower value 0.993 | S. cerevisiae deletion strains, locus YNL298W, strain CLA4, stronger effect = lower value 0.997 | S. cerevisiae deletion strains, locus YNL307C, strain MCK1, stronger effect = lower value 0.997 | S. cerevisiae deletion strains, locus YNL322C, strain KRE1 (second series), stronger effect = lower value 0.959 | S. cerevisiae deletion strains, locus YNR049C, strain mso1, stronger effect = lower value 0.974 | S. cerevisiae deletion strains, locus YNR052C, strain pop2, stronger effect = lower value 1 | S. cerevisiae deletion strains, locus YOL006C, strain TOP1, stronger effect = lower value 1.04 | S. cerevisiae deletion strains, locus YOL012C, strain htz1 1.19 | S. cerevisiae deletion strains, locus YOL147C, strain pex11, stronger effect = lower value 0.991 | S. cerevisiae deletion strains, locus YOR001W, strain rrp6, stronger effect = lower value 1.01 | S. cerevisiae deletion strains, locus YOR061W, strain CKA2, stronger effect = lower value 1.02 | S. cerevisiae deletion strains, locus YOR069W, strain VPS5, stronger effect = lower value 1.01 | S. cerevisiae deletion strains, locus YOR070C, strain gyp1, stronger effect = lower value 0.975 | S. cerevisiae deletion strains, locus YOR080W, strain dia2, stronger effect = lower value 0.972 | S. cerevisiae deletion strains, locus YOR083W, strain WHI5 (second series), stronger effect = lower value 0.981 | S. cerevisiae deletion strains, locus YOR083W, strain WHI5, stronger effect = lower value 0.969 | S. cerevisiae deletion strains, locus YOR106W, strain vam3, stronger effect = lower value 0.935 | S. cerevisiae deletion strains, locus YOR136W, strain idh2, stronger effect = lower value 0.997 | S. cerevisiae deletion strains, locus YOR144C, strain elg1, stronger effect = lower value 0.991 | S. cerevisiae deletion strains, locus YOR184W, strain ser1, stronger effect = lower value 0.998 | S. cerevisiae deletion strains, locus YOR231W, strain MKK1, stronger effect = lower value 1.1 | S. cerevisiae deletion strains, locus YOR265W, strain rbl2, stronger effect = lower value 0.973 | S. cerevisiae deletion strains, locus YOR270C, strain vph1, stronger effect = lower value 0.957 | S. cerevisiae deletion strains, locus YOR290C, strain snf2, stronger effect = lower value 0.976 | S. cerevisiae deletion strains, locus YOR316C, strain cot1, stronger effect = lower value 0.997 | S. cerevisiae deletion strains, locus YPL051W, strain arl3, stronger effect = lower value 0.995 | S. cerevisiae deletion strains, locus YPL055C, strain LGE1, stronger effect = lower value 0.985 | S. cerevisiae deletion strains, locus YPL078C, strain atp4, stronger effect = lower value 0.971 | S. cerevisiae deletion strains, locus YPL106C, strain sse1, stronger effect = lower value 0.936 | S. cerevisiae deletion strains, locus YPL240C, strain hsp82, stronger effect = lower value 0.992 | S. cerevisiae deletion strains, locus YPL256C, strain CLN2, stronger effect = lower value 1.09 | S. cerevisiae deletion strains, locus YPR119W, strain clb2, stronger effect = lower value 0.988 | S. cerevisiae deletion strains, locus YPR141C, strain kar3, stronger effect = lower value 0.988 | S. cerevisiae deletion strains, locus YPR163C, strain tif3, stronger effect = lower value 0.987 | S. cerevisiae deletion strains, locus YPR167C, strain met16, stronger effect = lower value 0.985 | S. cerevisiae deletion strains, strain wtn01, stronger effect = lower value 1 | S. cerevisiae strains, strain wild type, stronger effect = lower value 1.02
